Measured values from PubChem BioAssay (NCATS).
Results filed as inconclusive are left out. A call without a number means that no potency is given here. Calls of active or inactive are those of the source. Calls come from the whole dose curve; as a rule, active = well fitted cell-killing curve with a large enough effect; inconclusive = small, poorly fitted or top-dose-only effect; inactive = flat fitted curve, though single readings scatter. Starred links: 1 amine or outer side, 2 acyl side, 3 side chain; linkers in the order of their positions; H or OH if unused. Positions of bridges follow the written chain, without caps; N, C: chain ends. Non-standard residues stand in square brackets, D forms with d. Residues, ends and D or L forms follow the SMILES beside them. ξ: configuration not given here. *: point of attachment. X3 = C[C@@H](Oc1ccc([C@H](N[*:1])C(=O)[*:2])cc1)[C@]1(/C=C\C(=O)[*:3])CO1; d(aIle) = CC[C@H](C)[C@@H](N)C(=O)O; X2 = CC(C)[C@@H](O)C(C)C(=O)*; ξNMeF = CNC(Cc1ccccc1)C(=O)O; ξT = CC(O)C(N)C(=O)O; ξS = NC(CO)C(=O)O

assay: U-118MG Cancer Cell Toxicity qHTS against the NCATS CANVASS Library (AID 1347351); conditions: U-118MG viability, CellTiter-Glo luminescence, 72 h; series mostly up to 38.3 µM
Excerpt: Natural products and their derivatives continue to be wellsprings of nascent therapeutic potential. However, many laboratories have limited resources for biological evaluation, leaving their previously isolated or synthesized compounds largely or completely untested. To address this issue, the Canvass library of natural products was assembled (https://tripod.nih.gov/canvass), in collaboration with academic and industry researchers, for quantitative high-throughput screening (qHTS) across a diverse set of cell-based and biochemical assays. The pure (>85% purity by liquid chromatography/mass spectrometry [LC/MS]) Canvass library of 346 natural products were submitted by 45 academic laboratories and companies around the world. We collected pure natural products to circumvent deconvolution and structure elucidation due to time and resource limitations. The library was formatted into 1536-well plates and evaluated in 50 qHTS (in an 11-pnt concentration series) bioassays with broad scope of disease-relevant mechanisms. The resulting data set from 50 different assays was then systematically analyzed to identify overall trends and specific natural products with interesting biological activities. Reported herein are the results of each individual qHTS and their corresponding assay protocol. National Center for Advancing Translational Sciences (NCATS), Rockville, MD National Institute of Health (NIH), Bethesda, Maryland
Cancer Cell Toxicity protocol for cell lines COV-362, OV-KATE, OV-SAHO, UWB1.289, UWB1.289-WTBRCA1, HEK-293, HPAF-II, Panc-1005, SW1088, or U-118MG. 1. In a 1536 well, white solid bottom tissue culture plates (Corning 7494), corresponding cells (COV-362, OV-KATE, OV-SAHO, UWB1.289, UWB1.289-WTBRCA1, HEK-293, HPAF-II, Panc-1005, SW1088, or U-118MG) were dispensed in each well at a final concentration of 1000 cells / well (6uL volume) using the Multidrop Combi (Thermo Fisher Scientific) dispenser. 2. The plates were incubated for 4 hours at 37 degrees C/5% CO2/95% Rh. 3. Compounds were pin transferred (~23nL volume) via Wako Pin-tool (Wako Automation, Richmond VA) equipped with a 1536 pin head. The assay plates were treated with compounds in an 11-pnt concentration series with a final concentration range of […] to 85uM. 4. Bortezomib was used as a single dose control (0.5mM column 4, rows 1 - 32) at a final concentration of 1.9uM and as a 16pnt titration (1mM; 1:2 dilution; 16-points; n = 2; column 3, rows 1 - 32) with final concentration range of 0.1nM - 3.8uM. 5. The assay plates were incubated for 72 hours at 37 degrees C/5% CO2/95% Rh. 6. 3uL CellTiter-Glo detection reagent was then added to the plates (columns 2 - 48, rows 1 - 32) and incubated at room temperature for additional 15min. 7. Luminescence signal was acquired via the ViewLux plate reader (PerkinElmer) using a clear filter, 2 second exposure and 2x binning settings.
Potency is the fitted concentration of half-maximal effect.

SMILES	Potency
C=CC(C)(C)[C@@]12C[C@H]3C(=O)N/C(=C\c4cnc[nH]4)C(=O)N3[C@@H]1Nc1ccccc12	inactive
CC(C)CC1C(=O)O[C@H](C(C)C)C(=O)N(C)C(CC(C)C)C(=O)O[C@@H](C(C)C)C(=O)N(C)C(CC(C)C)C(=O)O[C@H](C(C)C)C(=O)N(C)C(CC(C)C)C(=O)O[C@@H](C(C)C)C(=O)N1C (some centres not stated)	inactive
COC1C(O)C(C)OC(OC2C(Oc3cccc4c(O)c5c(=O)oc6ccc(C)c7c(=O)oc(c34)c5c67)OC(C)C(O)C2O)C1O (configuration not stated)	inactive
C/C=C/[C@@H]1[C@H]2C[C@@H](C)CC[C@@H]2C(C)=C[C@H]1C(=O)c1c(O)c(-c2ccc(O)cc2)c[nH]c1=O	inactive
C[C@]12CC(O)C3[C@@H](CC[C@@H]4C[C@@H](O)CC[C@]34CO)[C@@]1(O)CC[C@@H]2C1=CC(=O)OC1 (some centres not stated)	2660 nM (active)
CC[C@@H]1CN2CCC3(Nc4cccc(OC)c4C3=O)[C@@H]2C[C@@H]1/C(=C\OC)C(=O)OC (some centres not stated)	inactive
CCCCC1CC[C@H]2CCCC(CCC)N12 (some centres not stated)	inactive
C1=C2CCCN[C@H]2C2CC1[C@H]1CCCCN1C2 (some centres not stated)	inactive
C[N+](C)(C)CCc1c[nH]c2ccccc12	inactive
CO[C@H]1[C@H](O[C@H]2CC[C@]3(C=O)[C@H]4CC[C@]5(C)[C@@H](C6=CC(=O)OC6)CC[C@]5(O)[C@@H]4CC[C@]3(O)C2)O[C@H](C)[C@H](O)[C@@H]1OC	94.3 nM (active)
C=C[C@]12C=CCN3CC[C@@]4(c5ccccc5NC(=O)[C@@H]4C1)[C@@H]32	inactive
CC[C@H](C)[C@H]1NC(=O)[C@@H](NC(=O)C(C)[C@H](O)C(C)C)[C@@H](C)OC(=O)C2COC(=O)CNC(=O)/C=C\[C@]3(CO3)[C@@H](C)Oc3ccc(cc3)[C@H](NC1=O)C(=O)N(C)C(Cc1ccccc1)C(=O)NC(C(C)O)C(=O)N2 (some centres not stated) (X2-T[d(aIle)][X3][ξNMeF][ξT][ξS]; ester 1-C; linker 3-6 via G)	inactive
O[C@H]1C=C[C@@]23CCN(Cc4cc5c(cc42)OCO5)[C@@H]3C1	inactive
CC[C@]12C=CCN3CC[C@]4(C(=C(C(=O)OC)C1)Nc1ccccc14)[C@@H]32	inactive
C/C=C1/CN2CC[C@]34C(=C(C(=O)OC)[C@H]1C[C@H]23)Nc1ccccc14	inactive
c1ccc2nc3c(cc2c1)[nH]c1ccccc13	inactive
CO[C@@]12c3c(C)cc(O)c4c(=O)occ(c34)C(=O)[C@@H]1[C@]13COC(=O)c4c(O)cc(C)c(c41)C(=O)[C@H]2[C@@H]3OC(C)=O	inactive
C=C(C)[C@H]1C(=O)c2c3c(cc4c5c(n1c24)[C@@]1(C)[C@@H](CC[C@H]2[C@](C)(/C=C/C=C(\C)C(=O)O)[C@@H](O)CC[C@@]21C)C5)C1=CC(C)(C)OC(C)(C)[C@H]1[C@@H]3O	18800 nM (active)
CC[C@H]1CN2CCc3c([nH]c4cccc(OC)c34)[C@@H]2C[C@@H]1/C(=C\OC)C(=O)OC	18800 nM (active)
CO[C@@H](/C=C/CC/C=C/C(=O)O)[C@@H](O)[C@H](C)/C=C(\C)[C@H](O)[C@H](C)C(=O)CCCC1CC(=O)NC(=O)C1	inactive
C=CC(C)(C)[C@@]12C[C@H]3C(=O)N/C(=C/c4cnc[nH]4)C(=O)N3[C@@H]1Nc1ccccc12	inactive
COC1=C(C2=C(OC)C(=O)c3cc4c(c(O)c3C2=O)C(=O)O[C@H](C)C4)C(=O)c2c(cc3c(c2O)C(=O)O[C@H](C)C3)C1=O	inactive
CCCC[C@@H]1CC[C@H]2CCCC(CCCO)N12 (some centres not stated)	inactive
CCCC[C@@H](C)/C=C1/CN2CCC[C@H]2[C@@](C)(O)[C@@H]1O	inactive
CO[C@H]1C[C@H](O[C@H]2[C@@H](O)C[C@H](O[C@H]3CC[C@]4(C=O)[C@H]5CC[C@]6(C)C(C7=CC(=O)OC7)CC[C@]6(O)[C@@H]5CC[C@]4(O)C3)O[C@@H]2C)O[C@H](C)[C@H]1O[C@H]1C[C@@H](OC)[C@@H](O[C@@H]2O[C@H](CO)[C@@H](O)[C@H](O)[C@H]2O)[C@@H](C)O1 (some centres not stated)	188 nM (active)
C[C@]12CCC3[C@@H](CC[C@@H]4C[C@@H](O)CC[C@]34CO)[C@@]1(O)CC[C@@H]2C1=CC(=O)OC1 (some centres not stated)	841 nM (active)
C/C=C1/CN2CC[C@@]34c5ccccc5N(C)[C@@H]3[C@@H]2C[C@@H]1[C@H]4C(=O)OC	inactive
